High-throughput results from PubChem.
Sampled rows, rich in hits. Any-hit rate of the full collection: about 5.6%.
VP16 counter: Gal4-VP16 reporter inhibition counter-screen; Drosophila S2 Gal4-VP16 UAS-luciferase, luminescence, 20 h; actives 3.5% (n = 310,000); Potency, µM (top dose mostly 53.6 µM), for inactives: at the highest dose activity, negative = inhibition, actives largely listed as inhibitors; AID 2546;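 also: Gal4-VP16 expression switched on by copper sulfate through the metallothionein promoter; potency is read from the fitted curve at half-maximal effect; nearly all actives have a fitted effect of over 50% in size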
Six1-Eya2 blk: blocks human Six1 binding to Eya2 | AID 651725 | AlphaScreen GST-Six1/His-Eya2 binding, biochemical; stronger effect = lower value | activity change, % (no concentration beside the values) | actives 0.56% (n = 360,000) | Q15475+O00167; in the data active = activity change below about -65%; inconclusive = mostly about -30% to -63%
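Homogeneous AlphaScreen proximity assay pairing GST-Six1 with His-tagged Eya2 (added as 5X mix: 250 nM and 500 nM) in 50 mM Tris pH 8.0, 300 mM NaCl, 1 mM TCEP. Glutathione donor and nickel acceptor beads; 1 h, 37 °C, dark.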
RORgamma inh: ROR gamma (mouse) transcription inhibition; P51450; actives 5.4% (n = 310,000); AID 2551; Drosophila S2 Gal4-RORgamma UAS-luciferase reporter, 20 h; Potency, µM (series often up to 53.6 µM), without a hit: at the top dose activity change, negative = inhibition, hits mostly inhibitors; also: potency is read from the fitted curve at half-maximal effect; nearly all actives have a fitted effect of over 60% in size
Target sequence (P51450 whole entry, looked up, the tested form may be a part): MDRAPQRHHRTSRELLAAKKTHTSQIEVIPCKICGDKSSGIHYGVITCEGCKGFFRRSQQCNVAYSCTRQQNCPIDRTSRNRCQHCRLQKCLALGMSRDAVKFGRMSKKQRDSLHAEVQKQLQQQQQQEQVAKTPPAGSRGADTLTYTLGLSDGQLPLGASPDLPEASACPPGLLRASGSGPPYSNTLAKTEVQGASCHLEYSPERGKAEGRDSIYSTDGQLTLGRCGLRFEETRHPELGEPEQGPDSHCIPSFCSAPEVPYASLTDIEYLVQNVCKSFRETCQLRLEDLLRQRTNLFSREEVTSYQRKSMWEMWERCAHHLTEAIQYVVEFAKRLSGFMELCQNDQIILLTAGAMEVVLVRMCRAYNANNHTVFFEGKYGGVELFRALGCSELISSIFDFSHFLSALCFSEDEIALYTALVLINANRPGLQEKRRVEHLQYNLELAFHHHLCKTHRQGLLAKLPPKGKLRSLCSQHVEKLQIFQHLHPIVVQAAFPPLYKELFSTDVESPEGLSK
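Read-out: Photinus luciferase luminescence; inhibitors lower reporter signal. Insect Schneider cells with Gal4-ROR gamma fusion under metallothionein promoter, UAS reporter; 700 uM final copper sulfate induction, 20 hr, ambient temperature.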
PKM2 act: PKM2 (human) enzyme activation | P14618 | purified PKM2, Kinase-Glo ATP luminescence, activation; response scale: 0% is enzyme alone, no compound | Potency, µM (series often up to 57.5 µM), without a hit: at the top dose activation, usual class: activators | actives 0.34% (n = 260,000) | AID 1631; also: potency is read from the fitted curve at half-maximal effect; nearly all actives have a fitted effect of over 55% in size
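Purified hPK-M2 (>95% pure) converted ADP (0.1 mM final) to ATP with 0.5 mM PEP in 50 mM imidazole pH7.2, KCl, MgCl2, Tween 20, BSA; 1 h at room temperature. ATP detected by Kinase-Glo luminescence.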
CtBP-E1A blk: CtBP/E1A binding inhibition; AlphaScreen GST-E1A/His-CtBP binding, 1536-well; stronger effect = lower value; activity change, % (test concentration not listed); actives 0.49% (n = 340,000); AID 651724; in the data active = activity change below about -65%; inconclusive = mostly about -30% to -63%
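Protein mix (5X: 125 nM each GST-E1A, His-CtBP) was incubated with pinned compound 2 h at 37 deg C in dark, in 50 mM Tris pH 8.0 buffer with 300 mM NaCl. Glutathione donor and nickel acceptor beads followed; AlphaScreen signal read after 1 h.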
The depositor's hits bear a star; u = inconclusive; x = not tested or not shown; [ ] = dose if it differs, or a comment. Unless noted, calls follow the shape of the dose curve; as a rule, active = well fitted curve in the direction sought with a large enough effect; inconclusive = small, poorly fitted or top-dose-only effect, or another doubt; inactive = no such curve, though single readings can be large; an effect the other way counts as inactive or inconclusive. % is scaled to controls: 0 for no effect and ±100 for the full control effect.

SMILES	VP16 counter	Six1-Eya2 blk	RORgamma inh	PKM2 act	CtBP-E1A blk
COCCCN1CN(Cc2ccco2)CNC1=S	2%	-4	-25%	2%	7
O=C(CCCOc1ccccc1)Nc1ccc(Br)cc1	x	5	x	x	9
CCOc1nc(NC2CCCCC2)nc(NC(C)(C)C)n1	16µM*	-1	u	-4%	-1
C/C(=N\NC(=O)C1CCCN(S(=O)(=O)c2ccccc2)C1)c1ccccn1 (stereo not drawn)	5µM*	-86*	2.8µM*	u	-90*
COc1ccc(/C=N/NC(=O)c2ccncc2)cc1CSc1nc2ccccc2s1	6.3µM*	-16	7.1µM*	-21%	-5
C=CCN(CC=C)C(=S)NC(=O)c1ccc([N+](=O)[O-])cc1	0.13µM*	2	0.13µM*	-10%	7
CC(C)(C)OC(=O)[C@H](Cc1ccccc1)NC(=O)c1[nH]cnc1C(=O)Nc1ccc(Cl)cc1	8.9µM*	-8	4µM*	1%	-4
COc1cc(C)c(COc2ncnc3ccccc23)cc1OC	-2%	-3	38%	3%	-2
COc1ccc(NC(=O)NC2CCCCC2C)cc1 (stereo not drawn)	26%	5	18%	-3%	x
COc1ccccc1-c1nccc(NCc2cnc(C)cn2)n1	5%	x	1%	x	x
COc1ccc(-n2c(COc3ccc(C)cc3)n[nH]c2=S)cc1	7.1µM*	5	5.6µM*	2%	x
COc1ccc(OC)c(N2C(=O)CCCC2=O)c1	2%	12	11µM*	2%[11.5 µM]	4
CC(C)n1c(CN(C)Cc2ccccc2)nc2c1c(=O)n(C)c(=O)n2C	1.3µM*	2	u	x	7
CC(=O)N1CCN(C(=O)c2cc(S(=O)(=O)N3CCN(c4ccccc4)CC3)ccc2Cl)CC1	x	3	x	x	8
[O][C@H]1[C@@H](O)[C@@H](CO)O[C@@H](O[C@@H]2[C@@H]3OC[C@H]2O[C@H](O[C@@H]2[C@@H](O)[C@H](C[C@@H]4[C@@H]5OC[C@H]4O[CH][C@@H]5O)O[C@H](CO)[C@@H]2OS(=O)(=O)O)[C@@H]3OS(=O)(=O)O)[C@@H]1O	-6%	x	1%	x	x
CC(=O)C1=C(c2ccccc2)NC(=O)NC1c1cccs1 (stereo not drawn)	-9%	7	-12%	2%	1
O=c1cc(O)n(C2CCCCCC2)c(=O)[nH]1	17%	24	8%	x	0
O=C(COc1ccc(F)cc1)Nc1nccs1	-9%	0	10µM*	-1%	2
COc1ccccc1/C=C/C=N/n1c(-c2cc(-c3ccccc3)n[nH]2)n[nH]c1=S	4%	-29	u	-1%	0
COc1ccc(/C=N/N2C(=O)CSC2=S)cc1Br	x	-17	x	x	x
Cc1onc(-c2ccccc2)c1NC(=O)N(CCC#N)Cc1cccs1	-5%	-1	-1%	2%	x
CCC(=O)NC(=S)Nc1ccccc1OC	u	-12	u	-1%	-9
COc1ccccc1NC(=S)NC(=O)CCCOc1ccc(Cl)cc1Cl	16µM*	-1	10µM*	-4%	10
CC(CC(=O)NC1CCCCC1)S(=O)(=O)c1ccc2c(c1)NC(=O)CO2 (stereo not drawn)	3%	3	1%	1%[0.46 µM]	0
Cc1csc(NC(=O)c2cnc3ccccc3n2)n1	u	1	11µM*	-8%	-8
CCNC(=S)N/N=C(\C)c1ccco1	13µM*	3	4µM*	-4%	-11
C=CCn1c(NC(=O)c2ccco2)nc2ccccc21	3.5µM*	-3	4µM*	0%	-4
Cc1n[nH]c(C)c1Cc1c(F)cccc1Cl	-9%	1	16µM*	1%	2
O=C(N/N=C/c1cccn1-c1ccc(O)cc1)c1cccc2ccccc12	16µM*	-2	18µM*	x	-5
Cc1ccc(-n2c(C)cc(C(=O)CSc3nnnn3C)c2C)cc1	13µM*	-27	u	-19%	-12
